In PMC7862700, “An all-to-all approach to the identification of sequence-specific readers for epigenetic DNA modifications on cytosine”:

Columns and labels:
Test in all cases: DAPPL (digital affinity profiling via proximity ligation, sequencing); 10 mM Tris-HCl pH 7.5, 50 mM NaCl, 1 mM DTT, 4% glycerol, room temperature, 30 min; GST-TFs on glutathione beads, 16-mer random dsDNA library, 0.1% formaldehyde crosslink after washing; high values mean tight binding
FLI1 = target: T1, FLI1 (Homo sapiens, UniProt Q01543 1-452); conditions: protein: recombinant; tags: N-terminal GST; dsDNA, one strand shown
T1 sequence: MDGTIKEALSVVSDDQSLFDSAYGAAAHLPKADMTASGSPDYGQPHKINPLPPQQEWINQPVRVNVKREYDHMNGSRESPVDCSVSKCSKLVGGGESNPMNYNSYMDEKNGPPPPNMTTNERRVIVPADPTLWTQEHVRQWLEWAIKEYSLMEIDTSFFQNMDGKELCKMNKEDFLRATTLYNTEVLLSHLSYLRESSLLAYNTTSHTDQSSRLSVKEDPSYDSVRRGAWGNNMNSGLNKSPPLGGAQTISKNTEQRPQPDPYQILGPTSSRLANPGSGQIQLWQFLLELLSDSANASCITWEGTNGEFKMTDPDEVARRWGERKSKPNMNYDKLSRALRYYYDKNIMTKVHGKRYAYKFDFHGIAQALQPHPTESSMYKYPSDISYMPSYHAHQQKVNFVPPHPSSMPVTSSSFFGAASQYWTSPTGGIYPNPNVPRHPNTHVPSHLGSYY
In short: (§1)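 Human transcription factors fused to GST were expressed in yeast, captured on glutathione beads, given DNA barcodes and pooled with a GST-only negative control. Pools were incubated with 200 nmole of a 16-mer random double-stranded DNA library in Tris/NaCl/DTT/glycerol buffer at room temperature for 30 min. They were then washed, crosslinked with 0.1% formaldehyde, proximity-ligated (BsaI/T4 ligase, 1 h, 37 °C), PCR-amplified and sequenced on an Illumina NextSeq500. Binding signal is each 6-mer's read frequency for a factor divided by its frequency for the GST control.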

ELK1 = target: T2, ELK1 (Homo sapiens, UniProt P19419 1-428); conditions: protein: recombinant; tags: N-terminal GST; dsDNA, one strand shown
T2 sequence: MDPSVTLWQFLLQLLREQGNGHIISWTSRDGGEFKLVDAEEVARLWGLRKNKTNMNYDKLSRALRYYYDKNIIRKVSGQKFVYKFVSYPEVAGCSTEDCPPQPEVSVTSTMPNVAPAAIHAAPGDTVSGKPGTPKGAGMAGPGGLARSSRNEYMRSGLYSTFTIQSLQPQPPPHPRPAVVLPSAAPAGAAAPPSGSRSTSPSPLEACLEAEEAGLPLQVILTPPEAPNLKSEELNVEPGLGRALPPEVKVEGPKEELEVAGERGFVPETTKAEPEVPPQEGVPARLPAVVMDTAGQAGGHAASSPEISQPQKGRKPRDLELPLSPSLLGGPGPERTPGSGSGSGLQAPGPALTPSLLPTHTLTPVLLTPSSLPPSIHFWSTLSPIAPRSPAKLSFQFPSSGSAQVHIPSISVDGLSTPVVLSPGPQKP
In short: as §1

GABPA = target: T3, GABPA (Homo sapiens, UniProt Q06546 1-454); conditions: protein: recombinant; tags: N-terminal GST; dsDNA, one strand shown
T3 sequence: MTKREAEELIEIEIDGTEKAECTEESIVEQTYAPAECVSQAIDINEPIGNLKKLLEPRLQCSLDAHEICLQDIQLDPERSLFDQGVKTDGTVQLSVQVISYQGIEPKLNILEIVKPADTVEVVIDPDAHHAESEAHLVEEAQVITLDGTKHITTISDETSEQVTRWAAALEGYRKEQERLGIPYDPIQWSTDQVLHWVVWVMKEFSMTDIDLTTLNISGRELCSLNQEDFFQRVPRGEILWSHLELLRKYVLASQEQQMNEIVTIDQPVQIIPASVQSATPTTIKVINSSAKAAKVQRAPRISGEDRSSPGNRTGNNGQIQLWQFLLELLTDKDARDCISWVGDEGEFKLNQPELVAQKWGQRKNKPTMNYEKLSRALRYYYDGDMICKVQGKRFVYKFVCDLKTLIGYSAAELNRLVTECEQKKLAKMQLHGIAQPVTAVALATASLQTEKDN
In short: as §1

ERG = target: T4, ERG (Homo sapiens, UniProt P11308 1-479); conditions: protein: recombinant; tags: N-terminal GST; dsDNA, one strand shown
T4 sequence: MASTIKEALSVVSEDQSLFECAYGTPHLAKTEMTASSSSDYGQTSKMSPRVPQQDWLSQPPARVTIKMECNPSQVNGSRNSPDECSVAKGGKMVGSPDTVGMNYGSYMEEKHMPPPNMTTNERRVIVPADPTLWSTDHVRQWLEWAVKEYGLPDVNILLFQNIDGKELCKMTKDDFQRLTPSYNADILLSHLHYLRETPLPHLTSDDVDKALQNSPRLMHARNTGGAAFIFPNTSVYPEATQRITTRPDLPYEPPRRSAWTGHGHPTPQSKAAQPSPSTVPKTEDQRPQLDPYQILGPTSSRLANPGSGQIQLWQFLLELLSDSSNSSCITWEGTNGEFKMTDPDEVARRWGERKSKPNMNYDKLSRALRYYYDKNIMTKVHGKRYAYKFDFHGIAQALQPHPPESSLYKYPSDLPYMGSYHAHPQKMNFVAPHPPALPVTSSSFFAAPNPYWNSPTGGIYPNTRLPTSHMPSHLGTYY
In short: as §1

ELF1 = ELF1 (Homo sapiens, UniProt P32519 1-619); conditions: protein: recombinant; tags: N-terminal GST; dsDNA, one strand shown
Chain of ELF1 (P32519 whole entry): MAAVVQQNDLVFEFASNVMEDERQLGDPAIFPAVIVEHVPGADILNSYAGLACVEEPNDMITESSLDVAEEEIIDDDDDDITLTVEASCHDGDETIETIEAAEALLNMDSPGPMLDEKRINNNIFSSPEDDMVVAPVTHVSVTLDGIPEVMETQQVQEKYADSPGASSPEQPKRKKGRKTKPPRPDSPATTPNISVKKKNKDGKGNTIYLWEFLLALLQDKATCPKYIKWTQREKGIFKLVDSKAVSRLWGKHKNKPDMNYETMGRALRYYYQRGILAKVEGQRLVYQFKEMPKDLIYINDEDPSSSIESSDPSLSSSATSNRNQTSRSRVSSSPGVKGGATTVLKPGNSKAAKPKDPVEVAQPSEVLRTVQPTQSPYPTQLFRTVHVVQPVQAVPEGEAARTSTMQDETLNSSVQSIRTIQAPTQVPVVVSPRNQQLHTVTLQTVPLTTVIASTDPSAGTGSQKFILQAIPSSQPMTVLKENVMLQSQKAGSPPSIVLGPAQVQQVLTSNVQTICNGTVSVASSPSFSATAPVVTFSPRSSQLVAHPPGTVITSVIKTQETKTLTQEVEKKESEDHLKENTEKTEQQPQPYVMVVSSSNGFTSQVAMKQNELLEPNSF
In short: as §1

EHF = target: T5, EHF (Homo sapiens, UniProt Q9NZC4 1-300); conditions: protein: recombinant; tags: N-terminal GST; dsDNA, one strand shown
T5 sequence: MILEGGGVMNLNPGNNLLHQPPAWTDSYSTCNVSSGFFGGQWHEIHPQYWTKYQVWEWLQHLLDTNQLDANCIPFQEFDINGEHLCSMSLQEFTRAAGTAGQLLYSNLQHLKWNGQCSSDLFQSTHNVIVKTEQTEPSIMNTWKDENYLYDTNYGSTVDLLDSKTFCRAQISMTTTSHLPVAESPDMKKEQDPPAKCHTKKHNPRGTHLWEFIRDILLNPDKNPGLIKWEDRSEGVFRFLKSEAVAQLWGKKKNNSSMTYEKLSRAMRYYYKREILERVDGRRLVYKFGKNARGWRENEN
In short: as §1

SPI1 = SPI1 (Homo sapiens, UniProt P17947 1-270); conditions: protein: recombinant; tags: N-terminal GST; dsDNA, one strand shown
In short: as §1

SPIB = SPIB (Homo sapiens, UniProt Q01892 1-262); conditions: protein: recombinant; tags: N-terminal GST; dsDNA, one strand shown
Chain of SPIB (Q01892 whole entry): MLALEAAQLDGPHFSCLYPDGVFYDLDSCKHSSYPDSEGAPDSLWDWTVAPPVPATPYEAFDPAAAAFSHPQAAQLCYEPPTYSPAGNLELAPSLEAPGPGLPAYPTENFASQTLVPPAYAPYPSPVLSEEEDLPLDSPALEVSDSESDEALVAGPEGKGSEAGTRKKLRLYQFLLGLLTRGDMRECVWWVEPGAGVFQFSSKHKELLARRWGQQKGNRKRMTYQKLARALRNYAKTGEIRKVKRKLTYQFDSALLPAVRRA
In short: as §1

ELK3 = target: T6, ELK3 (Homo sapiens, UniProt P41970 1-407); conditions: protein: recombinant; tags: N-terminal GST; dsDNA, one strand shown
T6 sequence: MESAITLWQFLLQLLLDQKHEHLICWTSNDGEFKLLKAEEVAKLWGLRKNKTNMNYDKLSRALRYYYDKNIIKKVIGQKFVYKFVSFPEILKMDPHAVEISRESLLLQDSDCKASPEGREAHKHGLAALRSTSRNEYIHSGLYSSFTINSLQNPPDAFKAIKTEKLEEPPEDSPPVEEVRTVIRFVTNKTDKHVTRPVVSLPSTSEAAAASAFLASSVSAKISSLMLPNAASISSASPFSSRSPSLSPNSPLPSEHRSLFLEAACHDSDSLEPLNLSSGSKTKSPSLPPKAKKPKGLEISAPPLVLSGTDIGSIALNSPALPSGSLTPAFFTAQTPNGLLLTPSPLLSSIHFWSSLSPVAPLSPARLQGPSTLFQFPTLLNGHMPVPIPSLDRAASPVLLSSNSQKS
In short: as §1

FEV = target: T7, FEV (Homo sapiens, UniProt Q99581 1-238); conditions: protein: recombinant; tags: N-terminal GST; dsDNA, one strand shown
T7 sequence: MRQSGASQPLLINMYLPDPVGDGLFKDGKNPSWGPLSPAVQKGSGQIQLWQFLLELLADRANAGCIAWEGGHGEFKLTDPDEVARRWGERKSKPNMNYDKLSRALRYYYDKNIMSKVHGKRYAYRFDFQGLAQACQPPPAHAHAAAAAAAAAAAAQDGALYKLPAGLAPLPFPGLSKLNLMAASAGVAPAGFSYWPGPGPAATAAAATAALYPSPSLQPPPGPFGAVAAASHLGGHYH
In short: as §1

ETV5 = ETV5 (Homo sapiens, UniProt P41161 1-510); conditions: protein: recombinant; tags: N-terminal GST; dsDNA, one strand shown
Chain of ETV5 (P41161 whole entry): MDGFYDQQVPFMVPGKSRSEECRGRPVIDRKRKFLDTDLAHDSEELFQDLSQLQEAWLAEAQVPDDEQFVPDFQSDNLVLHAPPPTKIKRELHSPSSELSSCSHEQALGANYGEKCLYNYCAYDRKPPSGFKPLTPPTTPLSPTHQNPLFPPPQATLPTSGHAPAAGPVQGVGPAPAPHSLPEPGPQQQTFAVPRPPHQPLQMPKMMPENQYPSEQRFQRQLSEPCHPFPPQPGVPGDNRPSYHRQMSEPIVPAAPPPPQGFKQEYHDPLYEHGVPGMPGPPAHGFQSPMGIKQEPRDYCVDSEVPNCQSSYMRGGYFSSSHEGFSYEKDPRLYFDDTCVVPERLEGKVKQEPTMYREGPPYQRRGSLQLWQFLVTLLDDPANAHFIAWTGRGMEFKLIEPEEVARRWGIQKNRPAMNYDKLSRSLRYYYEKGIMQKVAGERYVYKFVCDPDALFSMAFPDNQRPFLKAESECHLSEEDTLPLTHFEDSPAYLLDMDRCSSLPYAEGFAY
In short: as §1

HSF1 = HSF1 (Homo sapiens, UniProt Q00613 1-529); conditions: protein: recombinant; tags: N-terminal GST; chain copies: 3; dsDNA, one strand shown
Chain of HSF1 (Q00613 whole entry): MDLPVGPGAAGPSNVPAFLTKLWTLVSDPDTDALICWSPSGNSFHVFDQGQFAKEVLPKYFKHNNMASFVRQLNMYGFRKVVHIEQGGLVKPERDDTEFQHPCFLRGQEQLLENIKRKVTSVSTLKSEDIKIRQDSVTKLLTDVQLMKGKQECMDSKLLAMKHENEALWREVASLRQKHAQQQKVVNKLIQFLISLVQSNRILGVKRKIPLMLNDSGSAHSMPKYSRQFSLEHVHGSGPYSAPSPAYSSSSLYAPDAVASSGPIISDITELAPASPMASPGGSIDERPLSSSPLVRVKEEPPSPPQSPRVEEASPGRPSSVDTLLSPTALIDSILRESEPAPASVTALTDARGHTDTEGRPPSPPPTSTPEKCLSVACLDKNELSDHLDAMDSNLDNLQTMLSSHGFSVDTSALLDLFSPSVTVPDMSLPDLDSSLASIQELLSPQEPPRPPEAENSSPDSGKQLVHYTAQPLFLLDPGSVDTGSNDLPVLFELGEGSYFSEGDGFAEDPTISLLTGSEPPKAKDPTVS
In short: as §1

SPIC = target: T8, SPIC (Homo sapiens, UniProt Q8N5J4 1-248); conditions: protein: recombinant; tags: N-terminal GST; dsDNA, one strand shown
T8 sequence: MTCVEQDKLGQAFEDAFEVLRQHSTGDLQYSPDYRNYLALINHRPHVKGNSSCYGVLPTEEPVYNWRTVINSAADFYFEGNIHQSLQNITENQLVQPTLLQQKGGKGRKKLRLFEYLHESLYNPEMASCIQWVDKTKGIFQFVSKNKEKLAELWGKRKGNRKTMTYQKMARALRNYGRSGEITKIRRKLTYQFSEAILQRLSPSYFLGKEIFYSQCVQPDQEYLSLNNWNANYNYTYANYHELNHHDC
In short: as §1

ELF4 = ELF4 (Homo sapiens, UniProt Q99607 1-663); conditions: protein: recombinant; tags: N-terminal GST; dsDNA, one strand shown
Chain of ELF4 (Q99607 whole entry): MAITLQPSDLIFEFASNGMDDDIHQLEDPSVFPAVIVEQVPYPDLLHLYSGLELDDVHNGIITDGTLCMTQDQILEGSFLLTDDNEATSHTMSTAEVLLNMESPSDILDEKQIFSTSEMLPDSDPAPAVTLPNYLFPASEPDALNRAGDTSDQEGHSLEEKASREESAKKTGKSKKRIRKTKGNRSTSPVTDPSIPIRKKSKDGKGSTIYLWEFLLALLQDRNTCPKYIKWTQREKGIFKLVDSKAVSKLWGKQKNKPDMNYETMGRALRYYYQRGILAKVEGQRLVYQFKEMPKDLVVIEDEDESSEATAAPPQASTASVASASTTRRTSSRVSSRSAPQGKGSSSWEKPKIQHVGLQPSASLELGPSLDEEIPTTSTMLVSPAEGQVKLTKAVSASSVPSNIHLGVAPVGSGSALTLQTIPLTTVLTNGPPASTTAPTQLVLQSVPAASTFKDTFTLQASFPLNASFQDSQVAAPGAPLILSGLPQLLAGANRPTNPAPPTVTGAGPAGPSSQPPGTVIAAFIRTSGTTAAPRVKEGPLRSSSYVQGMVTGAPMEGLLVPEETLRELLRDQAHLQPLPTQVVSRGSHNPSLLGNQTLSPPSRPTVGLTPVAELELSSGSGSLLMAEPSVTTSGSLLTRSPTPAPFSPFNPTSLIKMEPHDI
In short: as §1

ELK4 = target: T9, ELK4 (Homo sapiens, UniProt P28324-2 1-405); conditions: protein: recombinant; tags: N-terminal GST; dsDNA, one strand shown
T9 sequence: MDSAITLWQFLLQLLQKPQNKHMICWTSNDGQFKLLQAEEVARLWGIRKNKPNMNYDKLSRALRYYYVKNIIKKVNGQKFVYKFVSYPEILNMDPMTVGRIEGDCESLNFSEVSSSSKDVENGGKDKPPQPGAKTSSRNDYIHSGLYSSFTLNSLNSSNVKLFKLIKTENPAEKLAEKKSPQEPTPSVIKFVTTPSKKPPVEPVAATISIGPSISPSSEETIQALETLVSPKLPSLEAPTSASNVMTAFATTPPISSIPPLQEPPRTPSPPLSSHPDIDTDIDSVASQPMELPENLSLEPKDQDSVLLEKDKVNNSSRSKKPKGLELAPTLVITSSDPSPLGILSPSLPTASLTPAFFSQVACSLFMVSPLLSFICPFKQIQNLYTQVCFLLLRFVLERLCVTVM
In short: as §1

ETV2 = target: T10, ETV2 (Homo sapiens, UniProt O00321 1-342); conditions: protein: recombinant; tags: N-terminal GST; dsDNA, one strand shown
T10 sequence: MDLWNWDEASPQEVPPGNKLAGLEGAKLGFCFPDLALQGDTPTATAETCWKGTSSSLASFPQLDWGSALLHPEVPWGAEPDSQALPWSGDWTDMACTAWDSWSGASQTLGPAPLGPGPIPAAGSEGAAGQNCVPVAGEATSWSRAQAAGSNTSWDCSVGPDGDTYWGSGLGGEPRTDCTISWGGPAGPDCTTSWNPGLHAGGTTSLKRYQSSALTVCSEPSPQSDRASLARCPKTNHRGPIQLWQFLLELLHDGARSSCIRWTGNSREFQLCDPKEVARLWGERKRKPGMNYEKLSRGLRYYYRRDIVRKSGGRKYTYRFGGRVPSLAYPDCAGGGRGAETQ
In short: as §1

ELF3 = target: T11, ELF3 (Homo sapiens, UniProt P78545 1-371); conditions: protein: recombinant; tags: N-terminal GST; dsDNA, one strand shown
T11 sequence: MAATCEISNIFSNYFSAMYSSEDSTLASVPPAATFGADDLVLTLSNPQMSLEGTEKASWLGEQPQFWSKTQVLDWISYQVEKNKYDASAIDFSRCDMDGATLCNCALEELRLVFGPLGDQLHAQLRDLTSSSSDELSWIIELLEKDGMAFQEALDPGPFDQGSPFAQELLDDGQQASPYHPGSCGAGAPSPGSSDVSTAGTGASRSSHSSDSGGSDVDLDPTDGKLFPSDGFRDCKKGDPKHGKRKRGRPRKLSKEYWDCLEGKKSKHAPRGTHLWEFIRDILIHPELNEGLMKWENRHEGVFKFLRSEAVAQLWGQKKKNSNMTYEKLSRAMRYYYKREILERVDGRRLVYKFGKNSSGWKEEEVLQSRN
In short: as §1

CRX = CRX (Homo sapiens, UniProt O43186 1-299); conditions: protein: recombinant; tags: N-terminal GST; dsDNA, one strand shown
Chain of CRX (O43186 whole entry): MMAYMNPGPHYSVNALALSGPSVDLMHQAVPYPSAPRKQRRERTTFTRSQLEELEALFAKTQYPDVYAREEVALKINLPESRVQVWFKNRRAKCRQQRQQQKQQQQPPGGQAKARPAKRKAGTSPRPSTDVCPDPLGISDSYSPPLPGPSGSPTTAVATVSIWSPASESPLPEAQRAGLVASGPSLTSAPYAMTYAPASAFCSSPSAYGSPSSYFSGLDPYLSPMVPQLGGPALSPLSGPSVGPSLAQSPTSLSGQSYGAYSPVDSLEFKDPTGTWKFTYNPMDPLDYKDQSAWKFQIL
In short: as §1

ETV1 = ETV1 (Homo sapiens, UniProt P50549 1-477); conditions: protein: recombinant; tags: N-terminal GST; dsDNA, one strand shown
Chain of ETV1 (P50549 whole entry): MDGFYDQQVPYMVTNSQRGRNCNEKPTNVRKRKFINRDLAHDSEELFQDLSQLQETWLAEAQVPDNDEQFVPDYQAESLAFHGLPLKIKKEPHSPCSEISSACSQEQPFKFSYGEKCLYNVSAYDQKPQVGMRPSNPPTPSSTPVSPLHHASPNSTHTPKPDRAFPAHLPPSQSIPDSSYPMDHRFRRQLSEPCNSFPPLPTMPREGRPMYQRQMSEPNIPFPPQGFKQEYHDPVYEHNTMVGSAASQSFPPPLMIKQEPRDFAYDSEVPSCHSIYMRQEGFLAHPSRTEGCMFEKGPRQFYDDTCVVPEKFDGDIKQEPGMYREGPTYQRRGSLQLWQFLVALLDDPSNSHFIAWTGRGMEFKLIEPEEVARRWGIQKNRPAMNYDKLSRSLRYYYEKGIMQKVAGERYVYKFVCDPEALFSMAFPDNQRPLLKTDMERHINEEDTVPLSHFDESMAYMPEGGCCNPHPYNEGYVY
In short: as §1

AACCTG
binding signal (FLI1): 1.19 fold enrichment (6-mer frequency, TF over GST control) | binding signal (ELK1): 1.2 fold enrichment (6-mer frequency, TF over GST control) | binding signal (GABPA): 1.17 fold enrichment (6-mer frequency, TF over GST control) | binding signal (ERG): 1.09 fold enrichment (6-mer frequency, TF over GST control) | binding signal (ELF1): 1.16 fold enrichment (6-mer frequency, TF over GST control) | binding signal (EHF): 1.22 fold enrichment (6-mer frequency, TF over GST control) | binding signal (SPI1): 1.27 fold enrichment (6-mer frequency, TF over GST control) | binding signal (SPIB): 1.12 fold enrichment (6-mer frequency, TF over GST control) | binding signal (ELK3): 1.21 fold enrichment (6-mer frequency, TF over GST control) | binding signal (FEV): 1.2 fold enrichment (6-mer frequency, TF over GST control) | binding signal (ETV5): 1.16 fold enrichment (6-mer frequency, TF over GST control) | binding signal (HSF1): 1.03 fold enrichment (6-mer frequency, TF over GST control) | binding signal (SPIC): 1.04 fold enrichment (6-mer frequency, TF over GST control) | binding signal (ELF4): 1.25 fold enrichment (6-mer frequency, TF over GST control) | binding signal (ELK4): 1.3 fold enrichment (6-mer frequency, TF over GST control) | binding signal (ETV2): 1.16 fold enrichment (6-mer frequency, TF over GST control) | binding signal (ELF3): 1.12 fold enrichment (6-mer frequency, TF over GST control) | binding signal (CRX): 1.1 fold enrichment (6-mer frequency, TF over GST control) | binding signal (ETV1): 1.14 fold enrichment (6-mer frequency, TF over GST control)
